Laboratory results taken from PubChem BioAssay (NCATS).
Several values for one entry are separate records, joined by “and”; a condition that tells them apart may be missing. Equal values may be shown once. Results filed as inconclusive are left out. A structure can be active in one record and inactive in another. Activity calls are given as the source filed them. Unless noted, calls follow the shape of the dose curve; as a rule, active = well fitted curve in the direction sought with a large enough effect; inconclusive = small, poorly fitted or top-dose-only effect, or another doubt; inactive = no such curve, though single readings can be large; an effect the other way counts as inactive or inconclusive.

Key:
[1] = Validation qHTS assay for inhibitors of Activation Induced Cytidine Deaminase (AID): UDG Counterscreen signal (AID 1347427); also: 0% is about no effect
Procedure, shortened: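 Counterscreen read of UDG activity (2 U/mL, 4/3x) in the FRET deamination format with AID (1 uM, 4/3x), DJC20/DJC23 substrates (250 nM, 4x), 4 h at room temperature. NaOH stop, fluorescence at 560 ex/665 em.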

[2] = molecular target: Single-stranded DNA cytosine deaminase (Homo sapiens) (UniProt Q9GZX7); assay: Validation qHTS assay for inhibitors of Activation Induced Cytidine Deaminase (AID): AID signal (AID 1347429); also: potency is read from the fitted curve at half-maximal effect
Single-stranded DNA cytosine deaminase (Homo sapiens), sequence (Q9GZX7 whole entry, looked up): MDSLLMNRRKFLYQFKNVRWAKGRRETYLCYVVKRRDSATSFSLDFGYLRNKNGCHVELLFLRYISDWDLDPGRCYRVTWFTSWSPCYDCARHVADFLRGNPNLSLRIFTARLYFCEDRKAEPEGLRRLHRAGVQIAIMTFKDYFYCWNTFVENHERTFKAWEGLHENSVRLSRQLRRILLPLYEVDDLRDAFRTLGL
Procedure, shortened: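 FRET deamination assay: 1 uM AID (4/3x stock) with UDG, compound up to 114 uM, then 250 nM DJC20/DJC23 substrate (4x stock) for 4 hr at room temperature. NaOH added, 30 min; fluorescence read 540/590 nm.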

[3] = Primary qHTS for inhibitors of La Crosse Virus (LACV) - induced cell death in SH-SY5Y cells (AID 1508616);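 also: top concentration of the series differs between compounds; 0% = infected DMSO wells and 100% = uninfected DMSO wells; higher means more rescue of cells from virus-induced death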
Procedure, shortened: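 SH-SY5Y cells (6000/well) plated 24 h, then given compounds by pin transfer and LACV at 0.01 MOI for 6 days at 37C. Viability measured by ATPLite luminescence, normalized to infected DMSO and uninfected DMSO.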

[4] = Primary qHTS for small molecule stabilizers of the endoplasmic reticulum resident proteome: Secreted ER Calcium Modulated Protein (SERCaMP) assay (AID 1508630); also: % is scaled to controls: 0 for no effect and ±100 for the full control effect
Procedure, shortened: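 GLuc-SERCaMP-expressing SH-SY5Y cells, pretreated 16 h with compound, are challenged with thapsigargin to empty ER calcium stores; after 4 h, coelenterazine is added directly to the medium and luminescence is imaged.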

[5] = A High-Content qHTS Against Drug Library for the Identification of Small Molecules that Inhibit DYT1 Early Onset Primary Dystonia-Associated Cell Pathology (AID 1645839; calls by dose curve; also: potency is read from the fitted curve at half-maximal effect)
Procedure, shortened: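 In this high-content image screen, delE TorsinA mislocalization in inducible Flp-In 293 cells is scored as %pathology, with cell count serving as the counterscreen. Compound exposure lasts 48 h under tetracycline induction in reduced-serum medium.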

Papain (Carica papaya) = Papain (Carica papaya) (UniProt P00784); assay: Primary qHTS assay for inhibitors of the protease papain (AID 1645873);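 also: papain turnover of Z-FR-AMC read as the AMC fluorescence gain over 10 min; series mostly up to about 50 µM; % is scaled to controls: 0 for no effect and ±100 for the full control effect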
Papain (Carica papaya), sequence (P00784 whole entry, looked up, the tested form may be a part): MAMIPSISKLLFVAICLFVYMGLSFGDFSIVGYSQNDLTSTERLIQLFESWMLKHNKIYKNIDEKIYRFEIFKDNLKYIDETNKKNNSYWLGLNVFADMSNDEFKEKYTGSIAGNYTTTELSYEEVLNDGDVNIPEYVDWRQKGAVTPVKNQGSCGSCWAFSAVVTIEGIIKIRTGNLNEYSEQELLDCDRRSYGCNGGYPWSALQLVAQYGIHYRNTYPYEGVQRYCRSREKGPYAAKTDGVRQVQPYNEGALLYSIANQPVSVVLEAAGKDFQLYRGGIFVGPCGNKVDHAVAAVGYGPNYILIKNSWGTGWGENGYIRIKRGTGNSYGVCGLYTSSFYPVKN

[6] = Primary qHTS for inhibitors of nuclear receptor binding SET domain protein 2 (NSD2) in an isogenic RCH-ACV NSD2 p.E1099K mutant (9B) (AID 1645876); also: nearly all actives have a fitted effect of over 70% in size; also: potency is read from the fitted curve at half-maximal effect
[7] = Primary qHTS for inhibitors of nuclear receptor binding SET domain protein 2 (NSD2) in an RCH-ACV wild type WT cells (2C) (AID 1645877); also: nearly all actives have a fitted effect of over 70% in size; also: potency is read from the fitted curve at half-maximal effect
[8] = molecular target: Calcium and integrin-binding protein 1 (Homo sapiens) (UniProt Q99828); assay: Validation qHTS for Identification of Calcium Integrin Binding protein 1 (CIB1) Competitor (AID 1508618); also: % is scaled to controls: 0 for no effect and ±100 for the full control effect
Calcium and integrin-binding protein 1 (Homo sapiens), sequence (Q99828 whole entry, looked up): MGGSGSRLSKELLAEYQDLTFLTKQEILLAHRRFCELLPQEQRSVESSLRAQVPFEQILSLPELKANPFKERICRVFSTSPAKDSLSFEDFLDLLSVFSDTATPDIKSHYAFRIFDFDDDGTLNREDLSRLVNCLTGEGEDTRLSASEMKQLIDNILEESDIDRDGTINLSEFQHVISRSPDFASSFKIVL
Procedure, shortened: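 In this qHTS validation, the LOPAC set (up to 114 uM) was tested for blocking CIB1 binding to a fluorescein-tagged alphaIIb peptide, with FP detection at 480/540 nm.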

[9] = molecular target: Calcium and integrin-binding protein 1 (Homo sapiens) (UniProt Q99828); assay: Primary qHTS for Identification of Calcium Integrin Binding Protein 1 (CIB1) Competitor (AID 1508620);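 also: GST tagged CIB1 binding a fluorescein labelled alphaIIb integrin peptide tracer; top concentration of the series differs between compounds; % is scaled to controls: 0 for no effect and ±100 for the full control effect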
Procedure, shortened: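 CIB1-GST (1 uM final) and compound incubated 15 min at room temperature before adding FITC-alphaIIb peptide tracer (100 nM final). Competition for binding read by fluorescence polarization (ex 480, em 540) after another 15 min at room temperature.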

[10] = molecular target: Rap guanine nucleotide exchange factor 3 (Homo sapiens) (UniProt O95398); assay: Confirmatory qHTS for antagonist of cAMP-regulated guanine nucleotide exchange factor 3 (EPAC1) (AID 1645880);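 also: plate controls were DMSO only for no effect and full effect of the ATA control for full effect; nearly all actives have a fitted effect of over 55% in size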
Rap guanine nucleotide exchange factor 3 (Homo sapiens), sequence (O95398 whole entry, looked up): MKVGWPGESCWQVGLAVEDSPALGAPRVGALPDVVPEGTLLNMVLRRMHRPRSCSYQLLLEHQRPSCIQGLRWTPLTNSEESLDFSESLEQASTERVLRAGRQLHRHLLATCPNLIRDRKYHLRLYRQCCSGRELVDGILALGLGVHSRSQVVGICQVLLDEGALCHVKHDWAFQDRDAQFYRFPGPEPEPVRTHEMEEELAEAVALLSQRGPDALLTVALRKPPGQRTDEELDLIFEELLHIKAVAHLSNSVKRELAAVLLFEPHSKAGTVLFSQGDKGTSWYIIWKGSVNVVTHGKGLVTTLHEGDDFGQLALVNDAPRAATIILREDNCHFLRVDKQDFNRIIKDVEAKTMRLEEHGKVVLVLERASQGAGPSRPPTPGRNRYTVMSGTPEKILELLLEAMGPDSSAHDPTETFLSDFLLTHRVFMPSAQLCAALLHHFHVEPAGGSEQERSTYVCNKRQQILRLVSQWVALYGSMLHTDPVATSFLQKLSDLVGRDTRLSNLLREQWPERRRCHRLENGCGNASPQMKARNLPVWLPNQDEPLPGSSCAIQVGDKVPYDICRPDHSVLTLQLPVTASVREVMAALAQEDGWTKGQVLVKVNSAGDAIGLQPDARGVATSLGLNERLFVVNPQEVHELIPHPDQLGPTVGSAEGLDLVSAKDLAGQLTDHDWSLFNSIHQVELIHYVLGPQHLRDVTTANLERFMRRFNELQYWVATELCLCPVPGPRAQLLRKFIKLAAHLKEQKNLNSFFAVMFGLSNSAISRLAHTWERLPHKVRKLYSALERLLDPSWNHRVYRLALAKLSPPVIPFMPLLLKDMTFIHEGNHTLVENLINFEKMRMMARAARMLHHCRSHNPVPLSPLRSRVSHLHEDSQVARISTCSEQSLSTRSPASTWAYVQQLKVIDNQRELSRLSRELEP
Procedure, shortened: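 Nucleotide exchange uses 100 nM EPAC1, 250 nM RAP1B-BODIPY-GDP and 50 uM GDP, with compounds in a concentration-titration series. After 5 min at room temperature, fluorescence (480 nm ex/540 nm em) is read every 5 min for 30 min. Data are normalized to control ATA and DMSO.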

[11] = molecular target: Rap guanine nucleotide exchange factor 3 (Homo sapiens) (UniProt O95398); assay: Confirmatory qHTS for agonist of cAMP-regulated guanine nucleotide exchange factor 3 (EPAC1) (AID 1645881);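 also: EPAC1 catalysed release of BODIPY-GDP from Rap1B seen as fluorescence loss; 100% = effect of cAMP agonist control; nearly all actives have a fitted effect of over 75% in size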
[12] = molecular target: Cytochrome P450 2D6 (Homo sapiens) (UniProt P10635); assay: Cytochrome P450 family 2 subfamily D member 6 (CYP2D6) small molecule antagonists: luciferase biochemical (cell-free) qHTS assay (AID 1645840; active = well fitted curve in the direction sought with a large enough effect in the repeat runs; an effect the other way counts as inactive or inconclusive; also: nearly all actives have a fitted effect of over 55% in size; also: potency is read from the fitted curve at half-maximal effect)
Cytochrome P450 2D6 (Homo sapiens), sequence (P10635 whole entry, looked up): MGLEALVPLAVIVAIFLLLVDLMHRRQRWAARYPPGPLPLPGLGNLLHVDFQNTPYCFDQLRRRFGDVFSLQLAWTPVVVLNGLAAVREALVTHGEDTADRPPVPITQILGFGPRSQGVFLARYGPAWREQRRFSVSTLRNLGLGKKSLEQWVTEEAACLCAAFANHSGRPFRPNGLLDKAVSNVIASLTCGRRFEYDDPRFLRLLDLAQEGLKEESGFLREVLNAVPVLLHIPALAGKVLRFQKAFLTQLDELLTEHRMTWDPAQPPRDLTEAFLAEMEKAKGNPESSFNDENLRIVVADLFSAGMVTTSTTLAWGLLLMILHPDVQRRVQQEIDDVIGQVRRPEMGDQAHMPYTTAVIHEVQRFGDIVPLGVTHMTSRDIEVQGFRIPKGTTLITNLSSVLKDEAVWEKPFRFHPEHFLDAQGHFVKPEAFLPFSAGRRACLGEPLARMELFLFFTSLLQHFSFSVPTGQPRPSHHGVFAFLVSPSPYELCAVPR
Procedure, shortened: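 P450-Glo luminescent screen: recombinant CYP2D6 enzyme–proluciferin substrate mix preincubated with compound 10 min at room temperature, then NADPH regeneration added for 1 h at room temperature. Detection reagent added for 20 min; luciferin light read as relative luminescence units.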

[13] = molecular target: Cytochrome P450 2C9 (Homo sapiens) (UniProt P11712); assay: Cytochrome P450 family 2 subfamily C member 9 (CYP2C9) small molecule antagonists: luciferase biochemical (cell-free) qHTS assay (AID 1645842; active = well fitted curve in the direction sought with a large enough effect in the repeat runs; an effect the other way counts as inactive or inconclusive; also: nearly all actives have a fitted effect of over 55% in size; also: potency is read from the fitted curve at half-maximal effect)
Cytochrome P450 2C9 (Homo sapiens), sequence (P11712 whole entry, looked up): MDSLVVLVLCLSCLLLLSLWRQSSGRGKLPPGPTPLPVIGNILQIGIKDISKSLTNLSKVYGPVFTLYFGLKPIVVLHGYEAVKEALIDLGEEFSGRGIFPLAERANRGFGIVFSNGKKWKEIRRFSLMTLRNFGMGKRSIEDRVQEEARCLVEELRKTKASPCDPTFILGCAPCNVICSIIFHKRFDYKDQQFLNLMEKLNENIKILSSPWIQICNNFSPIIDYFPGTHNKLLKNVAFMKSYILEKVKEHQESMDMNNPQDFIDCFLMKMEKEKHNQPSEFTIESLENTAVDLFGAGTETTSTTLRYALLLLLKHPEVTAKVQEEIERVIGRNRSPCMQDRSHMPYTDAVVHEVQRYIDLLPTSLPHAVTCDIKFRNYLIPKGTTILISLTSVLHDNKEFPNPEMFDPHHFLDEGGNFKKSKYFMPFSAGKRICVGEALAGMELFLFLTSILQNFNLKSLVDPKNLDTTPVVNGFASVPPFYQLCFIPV
Procedure, shortened: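 Luminescence, after 20 min with luciferin detection reagent, reflected CYP2C9 turnover during a 1 h NADPH-driven reaction at 37C. Enzyme-substrate mix contained 0.4% bovine serum albumin and was preincubated with compound 10 min at room temperature.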

[14] = Counterscreen qHTS for small molecule stabilizers of the endoplasmic reticulum resident proteome: GLuc-NoTag assay (AID 1508627);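 also: SH-SY5Y cells given compound then 100 nM thapsigargin to empty ER calcium; series mostly up to about 76 µM; 0% = thapsigargin alone and -100% = DMSO vehicle control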
Procedure, shortened: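 Luminescence of Gaussia luciferase secreted into the medium (coelenterazine, 0.07x final, unlysed cells) was the read-out. Human SH-SY5Y neuroblastoma cells constitutively secreting untagged GLuc received compound for 19 h, then 100 nM thapsigargin for 4 h.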

[15] = Confirmatory qHTS for small molecule stabilizers of the endoplasmic reticulum resident proteome: Secreted ER Calcium Modulated Protein (SERCaMP) assay (AID 1508628); also: nearly all actives have a fitted effect of over 40% in size; also: potency is read from the fitted curve at half-maximal effect
Procedure, shortened: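 SH-SY5Y cells stably expressing GLuc-SERCaMP, treated 16 h with compound (primary 1.53, 7.67, 38.3 uM; confirmation 11 concentrations, up to 76.6 uM), then 100 nM thapsigargin for 4 h. Secreted Gaussia luciferase in medium read by coelenterazine luminescence.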

[16] = Cell Viability qHTS for small molecule stabilizers of the endoplasmic reticulum resident proteome (AID 1508629); conditions: cell viability counter-screen, 100 nM thapsigargin for final 4 h
[17] = molecular target: Cytochrome P450 3A4 (Homo sapiens) (UniProt P08684); assay: Cytochrome P450 family 3 subfamily A member 4 (CYP3A4) small molecule antagonists: luciferase qHTS assay (AID 1645841; active = well fitted curve in the direction sought with a large enough effect in the repeat runs; an effect the other way counts as inactive or inconclusive; also: nearly all actives have a fitted effect of over 45% in size)
Cytochrome P450 3A4 (Homo sapiens), sequence (P08684 whole entry, looked up): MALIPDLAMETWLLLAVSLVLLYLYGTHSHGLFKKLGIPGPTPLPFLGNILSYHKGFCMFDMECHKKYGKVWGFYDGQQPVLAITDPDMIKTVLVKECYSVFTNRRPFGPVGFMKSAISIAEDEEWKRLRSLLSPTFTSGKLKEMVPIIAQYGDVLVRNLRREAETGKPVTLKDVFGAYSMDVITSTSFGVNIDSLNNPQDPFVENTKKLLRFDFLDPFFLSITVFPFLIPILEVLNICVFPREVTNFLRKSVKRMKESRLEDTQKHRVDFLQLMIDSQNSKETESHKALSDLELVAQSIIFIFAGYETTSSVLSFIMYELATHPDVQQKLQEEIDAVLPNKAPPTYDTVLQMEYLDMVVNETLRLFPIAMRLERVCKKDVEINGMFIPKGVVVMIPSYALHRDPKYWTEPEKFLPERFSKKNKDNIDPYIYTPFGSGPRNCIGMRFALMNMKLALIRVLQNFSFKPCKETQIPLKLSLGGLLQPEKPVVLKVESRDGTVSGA
Procedure, shortened: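 Luminescent CYP3A4 activity readout: compounds plus enzyme-substrate mix 10 min at room temperature, reaction started with NADPH regenerating system for 1 h, stopped with detection reagent, read after 20 min. Ketoconazole served as control.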

CC/C(=C(\c1ccccc1)c1ccc(OCCN(C)C)cc1)c1ccccc1
inactive: outcome [1] | Potency [2] | outcome [3] | Potency [4] | outcome (Papain (Carica papaya)) | Potency [6]
active: Potency [5] 11.2 µM | Potency [7] 17.1 µM

CC1(C)CCC2=C(O1)c1ccccc1C(=O)C2=O
inactive: outcome [8] | Potency [9] | Potency [4] | outcome (Papain (Carica papaya)) | outcome [10] | outcome [11]
active: Potency [2] 7.08 µM | Potency [6] 13.2 µM | Potency [7] 9.34 µM

CCN(CC)CCNC(=O)c1ccc(N)cc1
inactive: outcome [3] | outcome [8] | Potency [4] | Potency [5] | Potency [12] | Potency [13] | Potency [6]

CC1=C(/C=C/C(C)=C/C=C/C(C)=C/C(=O)Nc2ccc(O)cc2)C(C)(C)CCC1
inactive: outcome [1] | Potency [2] | outcome [3] | outcome [8] | Potency [9] | Potency [14] | max response [16] 14.9% | Potency [4] | outcome (Papain (Carica papaya))
inactive and 31.6 µM (active): Potency [15]
active: Potency [13] 2.75 µM | Potency [6] 1.88 µM and 2.95 µM | Potency [7] 1.88 µM and 2.95 µM

COC(=O)[C@@H]1[C@H]2C[C@H]3c4[nH]c5ccccc5c4CCN3C[C@@H]2CC[C@@H]1O
inactive: outcome [1] | Potency [2] | outcome [3] | Potency [4] | outcome (Papain (Carica papaya)) | Potency [6]

CC(C)NCC(O)COc1cccc2[nH]ccc12 (stereo not drawn)
inactive: outcome [1] | Potency [2] | outcome [3] | outcome [8] | Potency [9] | Potency [5] | outcome (Papain (Carica papaya)) | Potency [6] | Potency [7]

O=C1NC(=O)C(c2ccccc2)(c2ccccc2)N1
inactive: outcome [1] | Potency [2] | outcome [3] | outcome [8] | Potency [9] | Potency [5] | Potency [12] | outcome (Papain (Carica papaya)) | Potency [6] | Potency [7]

O=c1[nH]cnc2c1ncn2[C@H]1CC[C@@H](CO)O1
inactive: outcome [3] | Potency [9] | Potency [4] | Potency [5] | outcome [17] | Potency [13] | Potency [6] | Potency [7]

CC(=O)c1ccc(S(=O)(=O)NC(=O)NC2CCCCC2)cc1
inactive: outcome [1] | Potency [2] | outcome [3] | outcome [8] | Potency [9] | Potency [5] | Potency [12] | outcome (Papain (Carica papaya)) | Potency [6] | Potency [7]

COc1ccccc1N1CCN(CCCNc2cc(=O)n(C)c(=O)n2C)CC1
inactive: outcome [1] | Potency [2] | outcome [3] | outcome [8] | Potency [9] | Potency [5] | Potency [13] | outcome (Papain (Carica papaya)) | Potency [6] | Potency [7]

CC(C)(C)c1ccc(C(O)CCCN2CCC(C(O)(c3ccccc3)c3ccccc3)CC2)cc1 (stereo not drawn)
inactive: outcome [1] | Potency [2] | outcome [3] | outcome [8] | Potency [9] | outcome (Papain (Carica papaya))

CCCCCN(C)CCC(O)(P(=O)(O)O)P(=O)(O)O
inactive: outcome [1] | Potency [2] | outcome [3] | Potency [9] | outcome [6] inactive [at 4.96 µM] | activity change, negative = cell killing [7] 7.25% [at 4.96 µM]

CCN(CC)C(=O)c1ccc(O)c(OC)c1
inactive: outcome [1] | Potency [2] | outcome [3] | outcome [8] | Potency [9] | Potency [4] | Potency [5] | Potency [13] | outcome (Papain (Carica papaya)) | Potency [6] | Potency [7]

NC(N)=Nc1nc(CSCC/C(N)=N/S(N)(=O)=O)cs1
inactive: outcome [1] | Potency [2] | outcome [3] | outcome [8] | Potency [9] | Potency [4] | Potency [5] | Potency [13] | outcome (Papain (Carica papaya)) | Potency [6]

CCN(CC)CCOC(=O)c1ccc(N)cc1
inactive: outcome [1] | Potency [2] | outcome [3] | outcome [8] | Potency [9] | Potency [14] | Potency [15] | Potency [4] | Potency [5] | Potency [13] | outcome (Papain (Carica papaya)) | Potency [6] | Potency [7]

CCCNC(=O)NS(=O)(=O)c1ccc(Cl)cc1
inactive: outcome [1] | Potency [2] | outcome [3] | outcome [8] | Potency [9] | Potency [5] | Potency [12] | outcome (Papain (Carica papaya)) | Potency [6] | Potency [7]

CC(=O)N[C@@H](CS)C(=O)O
inactive: outcome [1] | Potency [2] | outcome [3] | outcome [8] | Potency [9] | Potency [4] | Potency [5] | Potency [12] | Potency [13] | outcome (Papain (Carica papaya)) | Potency [6] | Potency [7]

O=C(O)CCc1nc(-c2ccccc2)c(-c2ccccc2)o1
inactive: outcome [1] | Potency [2] | outcome [3] | Potency [9] | Potency [5] | Potency [12] | Potency [13] | outcome (Papain (Carica papaya)) | Potency [6] | Potency [7]

COc1ccc(Cc2nccc3cc(OC)c(OC)cc23)cc1OC
inactive: outcome [1] | Potency [2] | outcome [8] | outcome (Papain (Carica papaya))

O=C1NCC2(CCN(CCc3ccccc3)CC2)O1
inactive: outcome [1] | Potency [2] | outcome [3] | outcome [8] | Potency [9] | Potency [5] | outcome [17] | Potency [13] | outcome (Papain (Carica papaya)) | Potency [6] | Potency [7]

Cc1cccc(C)c1OCC(C)N (stereo not drawn)
inactive: outcome [1] | Potency [2] | outcome [3] | Potency [4] | Potency [5] | Potency [13] | outcome (Papain (Carica papaya)) | Potency [6] | Potency [7]
active: Potency [12] 13.8 µM and 21.3 µM
